Measured values published in PubChem BioAssay (NCATS).
Results filed as inconclusive are left out. Calls of active or inactive are those of the source. The call rests on the fitted dose curve; in most records, active means well fitted curve in the direction sought with a large enough effect; inconclusive means small, poorly fitted or top-dose-only effect, or another doubt; inactive means no such curve, though single readings can be large; an effect the other way counts as inactive or inconclusive.

Tests used:
[1] = Quantitative highthroughput screen to assess conditional lethalithy of NOMO1 cells grown in RPMI1640 with untreated serum (RPMI+s) (AID 1963876); further: nearly all actives have a fitted effect of over 35% in size; further: potency means the concentration at half of the fitted maximal effect;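 on viability: 100% = DMSO wells and 0% = empty wells without cells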
How it was run: (§1)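 Each medium arm—HPLM with 10% dialyzed FBS, or RPMI1640 with 5 mM glucose and 10% untreated or dialyzed FBS—was screened against an 11-point, 3-fold compound titration for 48 h at 37 °C, with CellTiter-Glo luminescence as endpoint.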

[2] = Quantitative highthroughput screen to assess conditional lethalithy of P12 Ichikawa cells grown in Human Plasma-Like Medium with dialyzed fetal bovine serum (HPLM+ds) (AID 1963879); conditions: Potency: viability; further: nearly all actives have a fitted effect of over 35% in size; further: potency means the concentration at half of the fitted maximal effect; on viability: series mostly up to about 46 µM
How it was run: as §1

[3] = Quantitative highthroughput screen to assess conditional lethalithy of P12 Ichikawa cells grown in RPMI1640 with dialyzed fetal bovine serum (RPMI+ds) (AID 1963880); conditions: Potency: P12-Ichikawa viability; further: nearly all actives have a fitted effect of over 35% in size; further: potency means the concentration at half of the fitted maximal effect;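 on viability: 100% = DMSO wells and 0% = empty wells on each plate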
How it was run: as §1

[4] = Quantitative highthroughput screen to assess conditional lethalithy of SEM cells grown in RPMI1640 with unreated serum (RPMI+s) (AID 1963883); further: nearly all actives have a fitted effect of over 35% in size; further: potency means the concentration at half of the fitted maximal effect;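 on viability: 100% = DMSO wells and 0% = empty wells without cells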
How it was run: as §1

[5] = Quantitative highthroughput screen to assess conditional lethalithy of SEM cells grown in RPMI1640 with dialyzed fetal bovine serum (RPMI+ds) (AID 1963884); further: nearly all actives have a fitted effect of over 35% in size; further: potency means the concentration at half of the fitted maximal effect;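 on viability: series mostly up to about 46 µM; 100% = DMSO control wells and 0% = empty wells without cells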
How it was run: as §1

[6] = Cellular viability qHTS for adrenocortical cancer (ACC) cell line SW-13 (AID 1963989); conditions: SW-13 ACC cells viability, CellTiter-Glo, 48 h; activity (max response): active compounds read low; further: nearly all actives have a fitted effect of over 65% in size; further: potency means the concentration at half of the fitted maximal effect;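 on activity (max response): cells grown in serum-free medium with ITS supplement; on the % scale 0 is the no-effect control and ±100 the full control effect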
How it was run: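 48 h treatment, SW-13 in ITS/DMEM serum-free; doses up to 46 uM; readout CellTiter-Glo luminescence; curve fit four-parameter logistic.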

[7] = Cellular viability qHTS for adrenocortical cancer (ACC) cell line NCI-H295R (AID 1963990); further: nearly all actives have a fitted effect of over 60% in size; further: potency means the concentration at half of the fitted maximal effect
How it was run: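 Compound titrations (up to 46 uM final) are applied to NCI-H295R cultures for 48 h at 37C. Viable cell number is estimated by CellTiter-Glo signal, normalised to DMSO and doxorubicin controls.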

[8] = Quantitative highthroughput screen to assess conditional lethalithy of NOMO1 cells grown in RPMI1640 with dialyzed fetal bovine serum (RPMI+ds) (AID 1963877); further: nearly all actives have a fitted effect of over 30% in size; further: potency means the concentration at half of the fitted maximal effect;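 on viability: series mostly up to about 46 µM; 100% = DMSO control wells and 0% = empty wells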
How it was run: as §1

[9] = Quantitative highthroughput screen to assess conditional lethalithy of P12 Ichikawa cells grown in RPMI1640 with untreated serum (RPMI+s) (AID 1963881); conditions: Potency: viability; further: nearly all actives have a fitted effect of over 35% in size; further: potency means the concentration at half of the fitted maximal effect;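 on viability: series mostly up to about 46 µM; 100% = DMSO wells and 0% = empty wells without cells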
How it was run: as §1

[10] = Quantitative highthroughput screen to assess conditional lethalithy of NOMO1 cells grown in Human Plasma-Like Medium with dialyzed fetal bovine serum (HPLM+ds) (AID 1963878); further: nearly all actives have a fitted effect of over 35% in size; further: potency means the concentration at half of the fitted maximal effect;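 on viability: 100% = DMSO wells and 0% = empty wells on each plate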
How it was run: as §1

[11] = Quantitative highthroughput screen to assess conditional lethalithy of SEM cells grown in Human Plasma-Like Medium with dialyzed fetal bovine serum (HPLM+ds) (AID 1963882)
How it was run: as §1

O=c1[nH]c2ccc(Cl)cc2c(N[C@@H]2CN3CCC2CC3)c1-c1nc2ccccc2[nH]1
active: Potency [1] 132 nM | Potency [2] 469 nM | Potency [3] 372 nM | Potency [4] 83.3 nM | Potency [5] 66.2 nM | Potency [6] 3550 nM | Potency [7] 355 nM

Cc1ccccc1-n1c(Cn2ncc3c(N)ncnc32)nc2cccc(C)c2c1=O
inactive: Potency [4] | activity (max response) [6] 2.46%
active: Potency [8] 833 nM | Potency [2] 2960 nM | Potency [3] 3320 nM | Potency [9] 2640 nM

Oc1ccc2c3c1O[C@H]1c4[nH]c5c(c4C[C@@]4(O)[C@@H](C2)N(CC2CC2)CC[C@]314)C[C@@]1(O)[C@H]2Cc3ccc(O)c4c3[C@@]1(CCN2CC1CC1)[C@H]5O4
inactive: Potency [1] | Potency [2] | Potency [9] | Potency [5]

C[C@H]1CCCC=CC2C[C@H](O)C[C@@H]2[C@H](O)C=CC(=O)O1 (stereo not given in full)
inactive: Potency [5]
active: Potency [8] 1.2 nM | Potency [2] 37.2 nM

O=C(Oc1ccc([N+](=O)[O-])cc1)N1CCC(C(O)(c2ccc3c(c2)OCO3)c2ccc3c(c2)OCO3)CC1
active: Potency [2] 14800 nM
inactive: Potency [8] | Potency [3] | Potency [4] | activity (max response) [6] 5.03% | Potency [7]

CO[C@H]1CCC(O[C@H]2C[C@H]([C@]3(C)CC[C@]4(C[C@H](O)[C@@H](C)[C@@H]([C@@H](C)C=C(C)C(=O)[C@H](C)C[C@H](C)C(=O)O)O4)O3)O[C@]3(O[C@@H]([C@H]4O[C@@](O)(CO)[C@H](C)C[C@H]4C)C[C@H]3C)[C@H]2C)O[C@H]1C (stereo not given in full)
active: Potency [1] 18700 nM | Potency [2] 3720 nM | Potency [4] 1870 nM

CC(C)[C@]12O[C@@H]1[C@@H]1O[C@]13[C@]1(O[C@H]1C[C@@H]1C4=C(CC[C@@]13C)C(=O)OC4)[C@H]2O
active: Potency [8] 1.2 nM | Potency [2] 1.2 nM | Potency [3] 1.2 nM | Potency [4] 1.2 nM | Potency [5] 1.2 nM

CC(=CCCC1=CCC(C2=CC(=O)OC2O)OC1O)CCC1=C(C)CCCC1(C)C (stereo not given)
inactive: Potency [8] | Potency [10] | Potency [3] | Potency [9] | Potency [11] | Potency [5]

O=C(O)C(=O)c1cn(Cc2ccccc2)c2ccc(-c3ccc(OC(F)(F)F)cc3)cc12
inactive: Potency [8] | Potency [2] | Potency [3] | Potency [4]

C=C[C@@H]1CN2CCC1C[C@H]2[C@H](O)c1ccnc2ccccc12 (stereo not given in full)
active: Potency [8] 18700 nM

C[C@@H]1[C@H](O)[C@@H](C)C=CC=CCCC=CC=CC=CC=C[C@H](O[C@H]2O[C@@H](C)[C@H](O)[C@@H](N)[C@@H]2O)CC2O[C@](O)(C[C@@H](O)[C@H](O)CC[C@@H](O)C[C@@H](O)C[C@@H](O)CC(=O)O[C@H]1C)C[C@H](O)[C@H]2C(=O)O
inactive: Potency [8] | Potency [2] | Potency [3] | Potency [9] | Potency [4]

CC(O)=C(C#N)C(=O)Nc1cc(Br)ccc1Br
inactive: Potency [8] | Potency [2] | Potency [3] | Potency [9]

COc1cc2cc(c1Cl)N(C)C(=O)C[C@H](OC(=O)C(C)C)[C@]1(C)O[C@H]1[C@H](C)[C@@H]1C[C@@](O)(NC(=O)O1)[C@H](OC)C=CC=C(C)C2
inactive: Potency [8] | Potency [2] | Potency [3] | Potency [5]

C[C@]12CC[C@H](O)CC1=CC[C@H]1[C@H]3CCC(=O)[C@@]3(C)CC[C@@H]12
inactive: Potency [1] | Potency [10] | Potency [3] | Potency [4] | Potency [5]

O=C(O)CNC(=O)c1c(O)c2ccccc2n(Cc2ccccc2)c1=O
inactive: Potency [1] | Potency [10] | Potency [4] | activity (max response) [6] 3.51%

CC(C)(C)[C@]1(O)C[C@@H]2OC(=O)C[C@@]23C(=O)O[C@@H]2OC(=O)[C@H](O)C213 (stereo not given in full)
inactive: Potency [10] | Potency [2]

C[C@@]12OC(=O)[C@]1([C@@H](O)[C@@H]1C=CCCC1)NC(=O)[C@H]2CCCl
active: Potency [8] 209 nM | Potency [10] 166 nM | Potency [2] 235 nM | Potency [3] 187 nM | Potency [4] 52.6 nM | Potency [5] 46.9 nM

COc1ccc(CC2NCCc3cc(OC)c(OC)cc32)cc1OC (stereo not given)
active: Potency [4] 14800 nM
inactive: Potency [8] | Potency [10] | Potency [2] | Potency [9]

CC[C@@H]1[C@@H](C)O[C@@](O)([C@@H](C)[C@H](O)[C@H](C)[C@H]2OC(=O)C=CC=C[C@@H](C)[C@@H]([C@@H](C)[C@@H](O)[C@H](C)[C@@]3(O)C[C@H](O[C@H]4C[C@H](O)[C@H](O)[C@H](C)O4)[C@H](CC)[C@@H](C)O3)OC(=O)C=CC=C[C@@H]2C)C[C@H]1O[C@H]1C[C@H](O)[C@H](O)[C@H](C)O1
active: Potency [1] 2960 nM | Potency [2] 2960 nM | Potency [3] 3320 nM | Potency [9] 7430 nM | Potency [4] 2640 nM
